Assay results: the supplement of paper PMC10941209

tested on: HFF; test: cell viability relative to DMSO control; higher = less cytotoxic; conditions: 1 µM; 72 h
Method: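 Single-dose cytotoxicity screen of the MMV Pandemic Response Box at 1 uM on human foreskin fibroblasts (HFF), 72 h at 37 C. Viability measured by MTT (OD 550 nm) and normalised to the DMSO control (% survival).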

| Structure (SMILES) | cell viability |
| --- | --- |
| Cn1c2ccccc2c(=O)c2c(O)cccc21 | 65.8% |
| CNCC(=O)OCc1cccnc1N(C)C(=O)OC(C)[n+]1cnn(C[C@](O)(c2cc(F)ccc2F)[C@@H](C)c2nc(-c3ccc(C#N)cc3)cs2)c1 (some centres not stated) | 60.6% |
| O=C(/C=C\n1cnc(-c2cc(C(F)(F)F)cc(C(F)(F)F)c2)n1)NNc1ccccn1 | 62% |
| Nc1ccc(-c2nc3cc(C(F)(F)F)ccc3n2C23CC4CC(CC(C4)C2)C3)cc1 | 66.3% |
| CCc1nc(N)nc(N)c1C#CCc1ccccc1 | 69.3% |
| COc1ccc2c(c1OC)C(=O)OC2C1c2c(cc3c(c2OC)OCO3)CCN1C (configuration not stated) | 74.8% |
| CN(C)c1[nH]c(=O)ncc1F | 72% |
| CC[C@H](NC(=O)[C@H](C)NC)C(=O)N1C[C@@H](O)C[C@H]1Cc1c(-c2[nH]c3cc(F)ccc3c2C[C@@H]2C[C@H](O)CN2C(=O)[C@H](CC)NC(=O)[C@H](C)NC)[nH]c2cc(F)ccc12 | 31.2% |
| CC(C)(C)c1ccc(Oc2ccc(N)cc2)cc1 | 68.3% |
| CC(C)Nc1ncnc2c1cnn2-c1ccc(Cl)cc1 | 71.9% |
| Cc1c(F)cccc1NC(=O)Nc1ccc(Cl)c(S(=O)(=O)[C@H]2CCCNC2)c1O | 60.8% |
| OB1OCc2cc(Cl)ccc21 | 68.1% |
| O=C(NO)C1(CS(=O)(=O)c2ccc(Oc3ccc(Cl)cc3)cc2)CCOCC1 | 72.6% |
| N[C@H]1CCC[C@H]1C(=O)O | 70.6% |
| N[C@@H]1CN(c2c(F)cc3c(=O)c(C(=O)O)cn([C@@H]4C[C@@H]4F)c3c2Cl)CC12CC2 | 60.8% |
| CO[C@@]1(NC(=O)Cc2cccs2)C(=O)N2C(C(=O)O)=C(COC(N)=O)CS[C@@H]21 | 63.7% |
| Cc1ccc(N2CCC(CCOc3ccc(S(C)(=O)=O)cc3)CC2)nn1 | 68.1% |
| COc1cc(C)c2c(Oc3cccc(C(F)(F)F)c3)c(OC)cc(NC(C)CCCN)c2n1 (configuration not stated) | 61.2% |
| O=C(CC1Sc2ncnn2C1=O)Nc1ccc(Br)cc1 (configuration not stated) | 59.7% |

| Structure (SMILES) | cell viability |
| --- | --- |
| COc1ccc(-n2cnc3cc(NCc4ccco4)ccc32)cc1 | 52% |
| Cc1c(CN(C)C(=O)/C=C/c2cnc3c(c2)C(C)(C)C(=O)N3)oc2ccccc12 | 63.6% |
| O=C(O)CCNC(=O)c1ccccc1 | 66.9% |
| Cn1cc(NC(=O)c2cc(NC(=O)c3ccc(/C=C/c4cnc5ccccc5c4)cc3)cn2C)cc1C(=O)NCCN1CCOCC1 | 69.2% |
| CCOC(=O)N[C@@H]1CC[C@@H]2[C@@H](C1)C[C@H]1C(=O)O[C@H](C)[C@H]1[C@H]2/C=C/c1ccc(-c2cccc(F)c2)cn1 | 55.3% |
| C/C(=N\NC(=O)C1CC1c1ccccc1)c1ccc(NC(=O)c2ccco2)cc1 (configuration not stated) | 60% |
| O=C(O)c1sccc1S(=O)(=O)n1ccc2cc(Br)ccc21 | 65.1% |
| CO/N=C(\C(=O)N[C@@H]1C(=O)N2C(C(=O)OCOC(=O)C(C)(C)C)=C(/C=C\c3scnc3C)CS[C@H]12)c1csc(N)n1 | 66% |
| O=C1c2cccc3cccc(c23)C(=O)N1CC1CO1 (configuration not stated) | 63.8% |
| O=C(O)C(Cc1c[nH]c2ccccc12)N1C(=O)c2ccccc2C1=O (configuration not stated) | 68.5% |
| CC(C)N(c1cc(-c2ccccc2)sc1C(=O)O)C(=O)[C@H]1CC[C@H](C)CC1 | 67.5% |
| Fc1ccc(-n2cc(Cn3c(-c4cccc(F)c4)nc4ccccc43)nn2)cc1 | 71.1% |
| C[C@H](c1cccc2ccccc12)N(C)Cc1ccccc1 | 65.7% |
| O=C(NCc1ccc(F)cc1)c1c(O)c2ncccc2[nH]c1=O | 50.8% |
| C[C@@H](c1nc(-c2ccc(C#N)cc2)cs1)[C@](O)(Cn1cncn1)c1ccc(F)cc1F | 62.9% |
| COc1ccccc1NC(=O)c1ccccc1Sc1ccc([N+](=O)[O-])cc1 | 55.7% |
| CC[C@@H]1C(=O)OC[C@@H]1Cc1cncn1C | 62.8% |
| Nc1nc2c(ncn2/C=C2/CC2(CO)CO)c(=O)[nH]1 | 63.8% |
